Source: PubChem BioAssay AID743366 (National Center for Advancing Translational Sciences (NCATS), 2014)
Non-standard residues stand in square brackets, D forms with d. Residues, ends and D or L forms follow the SMILES beside them. Orn = NCCC[C@H](N)C(=O)O

Assay: qHTS profiling of inhibitors of Plasmodium falciparum (HB3) proliferation (acoustic dispense)
Conditions: P. falciparum HB3 in erythrocytes, SYBR Green, 72 h; at 49.8 µM (top of the series) unless noted

SMILES	activity (normalised, proliferation)
CC(=O)Nc1nc(C)c(-c2ccc(Cl)c(S(=O)(=O)NCCO)c2)s1	-1.46%
C[C@@H](Oc1ccc2[nH]nc(C=Cc3cnn(CCO)c3)c2c1)c1c(Cl)cncc1Cl	1.95%
CC(C)C[C@@H]1NC(=O)[C@H](CCCN)NC(=O)[C@H](C(C)C)NC(=O)[C@@H]2CCCN2C(=O)[C@@H](Cc2ccccc2)NC(=O)[C@H](CC(C)C)NC(=O)[C@H](CCCN)NC(=O)[C@H](C(C)C)NC(=O)[C@@H]2CCCN2C(=O)[C@@H](Cc2ccccc2)NC1=O (cyclo(V[Orn]L[dF]PV[Orn]L[dF]P))	3.19%
CCCCN(CCCC)CC(O)c1cc(Cl)cc2c1-c1ccc(Cl)cc1C2=Cc1ccc(Cl)cc1 (centres undefined)	-1.5%
CC(C)[C@H](C(=O)Nc1ccc(C(=O)NO)cc1)c1ccccc1	-0.656%
O=C1NC(=O)C(=Cc2ccc3nccc(-c4ccncc4)c3c2)S1	0.554%
Cn1cc(CNCC2CCN(c3ncc(C(=O)NO)cn3)CC2)c2ccccc21	-0.786%
CO[C@@H]1C(N(C)C(=O)c2ccccc2)C[C@H]2O[C@]1(C)n1c3ccccc3c3c4c(c5c6ccccc6n2c5c31)C(=O)NC4=O (some centres undefined)	17.3%
O=C(Nc1ccc([N+](=O)[O-])cc1Cl)c1cc(Cl)ccc1O	99.3%
CO[C@H]1O[C@@H]2O[C@@]3(C)CC[C@@H]4[C@@H](C)CC[C@@H]([C@H]1C)[C@@]24OO3	-0.929%
C[C@H]1c2cccc(O)c2C(O)=C2C(=O)[C@]3(O)C(O)=C(C(N)=O)C(=O)[C@@H](N(C)C)[C@@H]3[C@@H](O)[C@@H]21	2.34%
CCCCCCCCCCOc1cc2c(=O)c(C(=O)OCC)c[nH]c2cc1OCC	-0.332%
COc1cc2c(Oc3ccc(NC(=O)C4(C(=O)Nc5ccc(F)cc5)CC4)cc3F)ccnc2cc1OCCCN1CCOCC1	17.9%
C=C[C@@H]1CN2CCC1C[C@@H]2C(O)c1ccnc2ccc(OC)cc12 (some centres undefined)	1.73%
CC[C@H]1OC(=O)[C@H](C)C(=O)[C@H](C)[C@@H](O[C@H]2O[C@H](C)C[C@H](N(C)C)[C@@H]2O)[C@](C)(OC)C[C@@H](C)C(=O)[C@H](C)[C@H]2N(CCCCn3cnc(-c4cccnc4)c3)C(=O)O[C@]12C	5.95%
CC[C@]1(O)C[C@H]2CN(CCC3=c4ccccc4=N[C]3[C@@](C(=O)OC)(c3cc4c(cc3OC)N(C)[C@H]3[C@@](O)(C(N)=O)[C@H](O)[C@]5(CC)C=CCN6CC[C@]43[C@@H]65)C2)C1	2.35%
Cn1c(=O)n(-c2ccc(C(C)(C)C#N)cc2)c2c3cc(-c4cnc5ccccc5c4)ccc3ncc21	1.54%

SMILES	activity (normalised, proliferation)
NC1CCC(Nc2nc(Nc3ccc(C(=O)N4CCCCC4)cc3)c3ncn(-c4cccc(F)c4)c3n2)CC1 (centres undefined)	-0.546%
C=CCNc1c(O)cc2c(O)c1C[C@@H](C)C[C@H](OC)[C@@H](O)[C@@H](C)C=C(C)[C@H](OC(N)=O)[C@@H](OC)C=CC=C(C)C(=O)N2	-1.74%
C[C@@H]1CCC2[C@@H](C)[C@@H](O)O[C@@H]3O[C@@]4(C)CC[C@@H]1[C@@]23OO4 (some centres undefined)	-0.43%
Cc1ccc([N+](=O)[O-])cc1S(=O)(=O)N(C)N=Cc1cnc2ccc(Br)cn12	13.3%
CCn1nnc2c(N3CCOCC3)nc(-c3ccc(NC(=O)Nc4ccc(C(=O)N5CCN(C)CC5)cc4)cc3)nc21	4.68%
Cc1cn(-c2cc(NC(=O)c3ccc(C)c(Nc4nccc(-c5cccnc5)n4)c3)cc(C(F)(F)F)c2)cn1	1.32%
COc1cc(NC(C)CCCN)c2ncccc2c1 (centres undefined)	0.241%
COC(=O)c1ccc2c(C(=Nc3ccc(N(C)C(=O)CN4CCN(C)CC4)cc3)c3ccccc3)c(O)[nH]c2c1	35.3%
CN(C)c1ccc(C(=C2C=CC(=[N+](C)C)C=C2)c2ccc(N(C)C)cc2)cc1	108%
CCN[C@H]1C[C@H](C)S(=O)(=O)c2sc(S(N)(=O)=O)cc21	37.3%
CC(C)n1nc(-c2ccc3oc(N)nc3c2)c2c(N)ncnc21	-0.709%
O=C1c2ccccc2-[n+]2ccc3c([nH]c4ccccc43)c21	4.27%
C=CCn1c(=O)c2cnc(Nc3ccc(N4CCN(C)CC4)cc3)nc2n1-c1cccc(C(C)(C)O)n1	-0.406%
COc1ccc(-c2nc(N3CCOCC3)c3sc(CN(C)c4ncc(C(=O)NO)cn4)cc3n2)cn1	-1.14%
COc1ncc(-c2ccc3nccc(-c4ccnnc4)c3c2)cc1NS(=O)(=O)c1ccc(F)cc1F	-1.51%
C[C@H](Cn1cnc2c(N)ncnc21)OCP(=O)(O)O	92.2%
OB1OCc2cc(F)ccc21	0.13%
